The values below come from ChEMBL document CHEMBL3988442, “University of Dundee, Small-Polar-MMV Screening Library” (2021).

SMILES strings stand for the structures. Among all 48,000 compounds or so, about 13,000 (27%) showed an effect of 50% or more. The list shows a part of the results.

In the assay the test system is Wolbachia pipientis. Description: Anti-Wolbachia Cell-Based Screen. Set-up: scale not given: in the data most compounds retested in dose-response had high values. The format is functional. The note with it: 5 µM.
Turning to `CS(=O)(=O)N1C[C@H]2CCCN(Cc3nccs3)[C@H]2C1.O=C(O)C(F)(F)F`, the “Percent Effect” value is recorded as 1.749%.

For the compound `CCc1nc(CN2CCN(C(C)c3nc(C4CC4)no3)CC2)no1` (stereo not given), the “Percent Effect” value worked out at 112.7%. Consider `Cc1cc(C(=O)N2CCCC(c3cc(=O)nc4n3CCC4)C2)on1` (stereo not given), for which the “Percent Effect” value was found to be 100.5%. The figure for `Cc1cc(C)c(CNC(=O)NCCOc2ccc3c(c2)CCC3)c(=O)[nH]1` is -6.999%; for `O=C1CC(c2ccsc2)c2sc(C(=O)O)c(-c3ccccc3)c2N1` (stereo not given) it is 15.35%; for `COc1ccc2cc(C3CN(C(=O)CCNC(C)=O)CCO3)ccc2c1` (stereo not given) it is -5.377%.

Turning to `COc1cccc(F)c1C(C)NC(=O)NCc1cc(C(C)C)no1` (stereo not given), the “Percent Effect” value is -6.055%. With `Cc1cnn(C2CCCN(C(=O)CCc3ccncc3)C2)c1` (stereo not given), the “Percent Effect” value worked out at 119.7%. With `c1ccc2c(N3CCCCC3)cnnc2c1`, the “Percent Effect” value is reported as -32.94%. As to `Cc1nc2c(c(N(C)CC3Cc4ccccc4CN3C)n1)CCNCC2` (stereo not given), the “Percent Effect” value was -8.073%. The figure for `COc1c(C)cnc(CN2CCC(N(C)S(C)(=O)=O)CC2)c1C` is 116.9%; for `CCCC(=O)N1CCc2c(CNS(C)(=O)=O)cncc2C1.Cl` it is 100.5%.

With `CN(Cc1ccccc1)CC(C)(C)NC(=O)c1cnns1`, the “Percent Effect” value worked out at -3.698%. On to `Cc1ccc(N2CCC3(CC2)CNC(=O)CO3)nn1.O=C(O)C(F)(F)F`, for which the “Percent Effect” value is 10.91%. The figure for `CCS(=O)(=O)N1CCO[C@H]2[C@H](OCCCn3cccn3)CC[C@@H]21.O=C(O)C(F)(F)F` is 3.946%; for `Cc1ccc(F)cc1S(=O)(=O)Nc1ccc2c(C(=O)O)c[nH]c2c1` it is 88.84%. For the compound `CC(C)c1ncc2c(n1)CN(Cc1nc(-c3ccoc3)no1)CC2`, the “Percent Effect” value is given as -5.396%. The same measure for `Cc1noc(C)c1CN(C)Cc1nc(N)c2ccccc2n1`: -15.35%. For the compound `CN(CC(N)=O)S(=O)(=O)c1ccc(F)cc1F`, the “Percent Effect” value came to -1.274%. The figure for `CC(=O)c1c(C)nn(CC(=O)Nc2ccc(F)cc2)c1C` is 6.274%. `Cc1nc(COC[C@H]2CC[C@H]3[C@H](CCN3c3ncccn3)O2)cs1.O=C(O)C(F)(F)F`: the “Percent Effect” value is on record as -1.05%. Take `NC(=O)NCCC(=O)NCc1cccnc1N1CCc2ccccc2C1`: the “Percent Effect” value is 5.248%. For `CCn1c(C2CCCN(Cc3nccn3CCOC)C2)nn(C)c1=O` (stereo not given), the “Percent Effect” value is listed as 3.298%.

On to `CCS(=O)(=O)N1CCC(c2nnc(CN3CCCCC3)n2C)CC1`, for which the “Percent Effect” value was found to be -11.51%.

Consider `CNc1nccc(-c2cnc3sc(C)c(C)n3c2=O)n1`, for which the “Percent Effect” value turned out to be 88.7%. For the compound `O=C1N(c2ccc(F)cc2)Cc2nc(=O)n(Cc3cccc(Cl)c3)n21`, the “Percent Effect” value was -4.998%.

On to `COCCn1cc(NC(=O)NCC(C)N2CCOCC2)cn1` (stereo not given), for which the “Percent Effect” value is -7.646%. In the case of `CNC(=O)c1nc(CN2CCOC(CCCC(C)C)C2)no1` (stereo not given), the “Percent Effect” value worked out at 2.803%. Regarding `CN(C)S(=O)(=O)c1cccc(CNc2cc(CO)ccc2Cl)c1`, the “Percent Effect” value was -35.79%.

Take `COc1ccc2[nH]c3c(c2c1)CN(c1cc(NCCO)nc(N)n1)CC3`: the “Percent Effect” value stood at 97.63%. Take `CC(c1ccccc1F)N(C(=O)CSCC(N)=O)C1CC1` (stereo not given): the “Percent Effect” value is -1.119%.

With `Cc1nc(N2CCOCC2)nc2c1CCN(Cc1ccsc1)CC2.O=C(O)C(F)(F)F`, the “Percent Effect” value was determined as -7.325%.

For `Cc1cc(CNC(=O)C2CCN(CC(N)=O)CC2)cc(C)n1`, the “Percent Effect” value is given as 2.597%. `COCCn1ccc2c(NC(=O)c3n[nH]c4c3CCC4)cccc21`: the “Percent Effect” value was 97.48%.

For `CCCc1nc(CN2CCN(C(C)c3nc(C4CC4)no3)CC2)no1` (stereo not given), the “Percent Effect” value is 124.6%.

On to `NC(=O)CNC(=O)c1cc(Cn2cnc3ccccc32)[nH]n1`, for which the “Percent Effect” value is given as -4.781%. Consider `Cn1cnnc1CNC(=O)c1ccc(Br)cc1O`, for which the “Percent Effect” value was -16.68%.

In the case of `COc1ccc(C2CC(=O)Oc3cc(C)[nH]c(=O)c32)cc1` (stereo not given), the “Percent Effect” value came to 5.191%. Take `COc1ncnc(N(C)C)c1NC(=O)c1cscc1C`: the “Percent Effect” value is given as -1.164%. As to `c1ccc2oc(CCCN3CCCC3Cn3cncn3)nc2c1` (stereo not given), the “Percent Effect” value is reported as -5.809%. The same measure for `Cc1noc(C)c1CCC(=O)NC(C)c1nnc2n1CCCCC2` (stereo not given): -4.207%. The same measure for `CCOc1ccc(NCc2cnc(N3CCN(C)CC3)nc2)cn1`: -2.404%; for `CC(C)C(=O)N1Cc2ccccc2CC2(CCCCN2C)C1` (stereo not given): 96.75%. On to `CC(NC(=O)c1ccoc1)C(=O)N(C)Cc1ccsc1` (stereo not given), for which the “Percent Effect” value was 8.82%. The figure for `O=c1c2ccccc2nnn1CN(CC1CCOC1)C1CC1` (stereo not given) is -7.02%; for `O=C(Cn1ncc(N2CCNCC2)cc1=O)NCCc1ccc(F)cc1` it is -10.43%; for `Cc1cc(C)n2c(CCCNS(=O)(=O)c3ccc(F)cc3)nnc2n1` it is 115.4%. For `CCc1cn[nH]c1C1CCCN(C(=O)c2cc(C#N)c(=O)[nH]c2C)C1` (stereo not given), the “Percent Effect” value amounted to -3.715%. Turning to `CC(C)N(C)Cc1cnc2n1CCN(Cc1cccc(C#N)c1)C2`, the “Percent Effect” value was 113.4%. For the compound `COCCn1/c(=N\C(=O)CN(C)S(C)(=O)=O)sc2cc(Cl)ccc21`, the “Percent Effect” value was -11.47%. The figure for `Nc1ncccc1CN1CCCn2nc(CCC(=O)NC3CC3)cc2C1` is 172.9%; for `Cc1ccc(-c2noc([C@@H]3Cc4nc[nH]c4CN3)n2)cc1` it is 1.545%; for `Cc1cnc(C)c(N2C[C@H]3OC(=O)N(C4CCCC4)[C@H]3C2)n1` it is 94.65%.

As for `O=C(O)C(F)(F)F.O=S(=O)(NC1CCC12CCN(CC1CCOCC1)CC2)c1ccccc1` (stereo not given), the “Percent Effect” value is on record as -4.51%. `CCOc1cc(CNC(C)c2sccc2C)ccn1` (stereo not given): the “Percent Effect” value is 3.225%.

As for `Cn1ncc2c(N3CCN(CCC(N)=O)CC3)nc(C3CCCC3)nc21`, the “Percent Effect” value is 3.18%. For `CS(=O)(=O)CCOCCNc1cncc(Br)c1`, the “Percent Effect” value is listed as -7.579%. Turning to `CC(C)(C)S(=O)(=O)CCNC1CSCCc2ccccc21` (stereo not given), the “Percent Effect” value was determined as 8.355%.

As to `CCCNC(=O)[C@@H]1CCCN1[C@@H](C(=O)NC)C1CC1.Cl`, the “Percent Effect” value is listed as -3.59%. In the case of `CCn1cnnc1CNC(=O)N1CCN(c2ccccc2OC)CC1`, the “Percent Effect” value was 95.25%. Regarding `CCOC(=O)C1CCN(CCCc2nnnn2-c2ccccc2)CC1`, the “Percent Effect” value was 10.8%. In the case of `O=C(NCc1cc(C2CC2)n(C2CCCC2)n1)C1CC1`, the “Percent Effect” value is given as 118.5%. The same measure for `Cc1cccc(OC2CCN(c3ccc(C#N)cn3)CC2)n1`: -50.95%; for `CCNC(=O)N1CCC2(C1)c1ccccc1S(=O)(=O)N2CCC(C)C` (stereo not given): -10.03%; for `CC(Cn1ccnc1)NC(=O)NCCNC(=O)C(C)C` (stereo not given): -18.32%. Consider `CN(C)CC(=O)N1CCC2(CC1)COCCN(c1ncccn1)C2`, for which the “Percent Effect” value stood at 104.4%. The same measure for `O=S(=O)(NCc1cccnc1OC1CCCC1)N1CCOCC1`: -7.047%.

In the case of `COC(=O)NCC(=O)NCC1(c2c(F)cccc2F)CCCC1`, the “Percent Effect” value is given as 1.826%. Consider `CCC(CC)NC(=O)CN1CCSCC1`, for which the “Percent Effect” value is reported as 2.417%. On to `CCC(=O)N1CCN(S(=O)(=O)c2cccc(F)c2)[C@H]2CS(=O)(=O)C[C@H]21`, for which the “Percent Effect” value was determined as 7.69%.
